# Measurements reported in the antibiotic and cytotoxicity screens of Wong et al. (2023).
# Out of some 39,000 compounds screened, about 3,300 (8.5%) were called active. The list comes from a sample in which actives are over-represented; it also holds similar structures and randomly drawn compounds.
# Test system: HepG2
# Test: cytotoxicity call (relative viability < 0.9)
# Conditions: 10 µM
row,Compound,cytotoxicity call
1,C[C@H]1CCCCO[C@H](CN(C)C(=O)Nc2ccc(C(F)(F)F)cc2)[C@@H](C)CN([C@@H](C)CO)C(=O)c2cc(NS(=O)(=O)c3ccc(F)cc3)ccc2O1,active
2,Cc1ccc(S(=O)(=O)Nc2ccc3c(c2)CC(=O)N([C@@H](C)CO)C[C@H](C)[C@@H](CN(C)S(=O)(=O)c2cccs2)O3)cc1,inactive
3,C[C@@H]1CN([C@@H](C)CO)C(=O)c2cc(NC(=O)CCCN(C)C)ccc2O[C@H]1CN(C)C(=O)Nc1ccc2c(c1)OCO2,inactive
4,COc1ccc(NC(=O)N(C)C[C@@H]2Oc3c(NC(=O)C4CCOCC4)cccc3C(=O)N([C@H](C)CO)C[C@@H]2C)cc1,inactive
5,CC(C)N1C[C@@H](C)[C@H](CN(C)S(=O)(=O)c2ccc(F)cc2)OCCCC[C@H](C)Oc2ccc(NC(=O)Nc3ccccc3)cc2C1=O,inactive
6,CN(C)CCCNC(=O)C[C@@H]1CC[C@H]2[C@H](COc3ccc(NC(=O)c4cccc(F)c4)cc3C(=O)N2C)O1,inactive
7,C[C@@H]1CCCCO[C@H](CN(C)C(=O)NC2CCCCC2)[C@@H](C)CN([C@H](C)CO)C(=O)c2cc(NC(=O)Nc3ccc(F)cc3)ccc2O1,inactive
8,Cc1ccc(S(=O)(=O)N(C)C[C@@H]2Oc3cc(C#Cc4ccccc4)ccc3S(=O)(=O)N([C@@H](C)CO)C[C@H]2C)cc1,inactive
9,CCc1nc(C(N)=O)c(Nc2ccc(N3CCC(N4CCN(C)CC4)CC3)c(OC)c2)nc1NC1CCOCC1,active
10,C[C@H](CO)N1C[C@H](C)[C@@H](CN(C)C(=O)Nc2ccc(F)cc2)Oc2ccc(NS(C)(=O)=O)cc2CC1=O,inactive
11,COc1ccc(NC(=O)N(C)C[C@@H]2OCCCC[C@@H](C)Oc3ccc(NC(=O)Nc4ccc(C(F)(F)F)cc4)cc3C(=O)N([C@H](C)CO)C[C@@H]2C)cc1,inactive
12,COc1ccc(S(=O)(=O)N(C)C[C@@H]2Oc3ccc(NS(C)(=O)=O)cc3CC(=O)N([C@H](C)CO)C[C@@H]2C)cc1,inactive
13,C[C@@H]1CN([C@@H](C)CO)C(=O)c2cc(NC(=O)NC3CCCCC3)ccc2O[C@@H](C)CCCCO[C@@H]1CN(C)S(=O)(=O)c1ccc(F)cc1,inactive
14,COc1ccc(CN(C)C[C@@H]2OCCCC[C@H](C)Oc3ccc(NS(=O)(=O)c4ccccc4)cc3C(=O)N([C@H](C)CO)C[C@H]2C)cc1,inactive
15,CC(C)NC(=O)Nc1ccc2c(c1)CC(=O)N([C@H](C)CO)C[C@@H](C)[C@H](CN(C)S(=O)(=O)c1cn(C)cn1)O2,inactive
16,C[C@@H]1CN([C@@H](C)CO)C(=O)c2cc(NC(=O)Cc3cn(C)c4ccccc34)ccc2O[C@@H]1CN(C)Cc1ccc(Oc2ccccc2)cc1,inactive
17,CO[C@@H]1CN(C)C(=O)c2cc(NS(=O)(=O)CC(F)(F)F)ccc2OC[C@H](C)N(C(=O)c2ccc3c(c2)OCO3)C[C@@H]1C,inactive
18,C[C@@H]1CN([C@H](C)CO)C(=O)c2cc(NC(=O)Nc3ccc(F)cc3)ccc2O[C@@H](C)CCCCO[C@H]1CN(C)S(=O)(=O)c1cccs1,inactive
19,C[C@H]1CN([C@@H](C)CO)C(=O)c2cc(NC(=O)Cc3cn(C)c4ccccc34)ccc2O[C@@H]1CN(C)Cc1ccc(Oc2ccccc2)cc1,active
20,COc1ccc(NC(=O)N(C)C[C@H]2OCCCC[C@H](C)Oc3ccc(NC(=O)Nc4ccc(F)cc4)cc3C(=O)N([C@@H](C)CO)C[C@H]2C)cc1,inactive
21,C[C@@H]1CN([C@H](C)CO)C(=O)c2cc(NC(=O)C3CC3)ccc2O[C@H]1CN(C)Cc1ccc(-c2ccccc2)cc1,inactive
22,NC(=O)NCc1ccccn1,inactive
23,CCOc1ccc(Cc2nccc3cc(OCC)c(OCC)cc23)cc1OCC.Cl,active

row,Compound,cytotoxicity call
1,OCCn1cncn1,inactive
2,CN1CCN(C(=O)C[C@H]2CC[C@H]3[C@H](COc4ccc(NC(=O)C5CCCCC5)cc4C(=O)N3C)O2)CC1,inactive
3,C[C@H](CO)N1C[C@H](C)[C@H](CN(C)C(=O)C2CCCCC2)OCCCC[C@H](C)Oc2ccc(NC(=O)Nc3ccc(F)cc3)cc2C1=O,inactive
4,C[C@H](CO)N1C[C@H](C)[C@H](CN(C)Cc2ccc(-c3ccccc3)cc2)Oc2c(NC(=O)c3ccncc3)cccc2C1=O,inactive
5,C[C@H]1CN([C@@H](C)CO)C(=O)c2cc(NC(=O)Nc3ccccc3)ccc2O[C@@H]1CN(C)Cc1ccc(Oc2ccccc2)cc1,active
6,O=C(C[C@@H]1C[C@H]2c3cc(NC(=O)c4ccc5c(c4)OCO5)ccc3O[C@H]2[C@@H](CO)O1)NCc1ccccn1,inactive
7,C[C@@H]1CN([C@H](C)CO)C(=O)c2cc(NC(=O)Nc3ccccc3)ccc2O[C@@H](C)CCCCO[C@H]1CN(C)Cc1ccc(Cl)c(Cl)c1,active
8,Cc1cc(C(=O)Nc2cccc3c2O[C@H](CN(C)Cc2ccc(C(=O)O)cc2)[C@H](C)CN([C@@H](C)CO)C3=O)n(C)n1,inactive
9,C[C@H](NC(=O)C[C@@H]1CC[C@H](NC(=O)CN2CCOCC2)[C@@H](CO)O1)c1ccccc1,inactive
10,CCCN(C)C[C@H]1OCCCC[C@@H](C)Oc2ccc(NC(=O)NC3CCCCC3)cc2C(=O)N([C@@H](C)CO)C[C@H]1C,inactive
11,Cc1noc(C)c1S(=O)(=O)N(C)C[C@@H]1OCCCC[C@H](C)Oc2ccc(NC(=O)Nc3cccc4ccccc34)cc2C(=O)N([C@H](C)CO)C[C@@H]1C,inactive
12,O=C(N[C@H]1CCS(=O)(=O)C1)N1CCCCC1,inactive
13,Cc1noc(C)c1S(=O)(=O)N(C)C[C@@H]1OCCCC[C@@H](C)Oc2ccc(NS(C)(=O)=O)cc2C(=O)N([C@H](C)CO)C[C@H]1C,inactive
14,CO[C@@]1(C2=NCCN2)COc2ccccc2O1,inactive
15,C[C@H]1CN([C@@H](C)CO)C(=O)c2cccc(NS(=O)(=O)c3ccccc3)c2O[C@H]1CN(C)S(=O)(=O)c1ccc(F)cc1,inactive
16,C[C@@H]1CCCCO[C@H](CN(C)C(=O)C2CCCCC2)[C@H](C)CN([C@H](C)CO)C(=O)c2cc(NS(=O)(=O)c3ccccc3)ccc2O1,inactive
17,CNC(=O)C(=O)NC[C@H]1OCCN1S(=O)(=O)c1ccccc1,inactive
18,C[C@@H]1OC2=C(Cl)C(=O)N3CCC[C@H]3C[C@@]21O,inactive
19,Cc1ccc(S(=O)(=O)Nc2cccc3c2O[C@@H](CN(C)Cc2ccc(Cl)c(Cl)c2)[C@@H](C)CN([C@@H](C)CO)C3=O)cc1,inactive
20,O=C(C[C@H]1CC[C@@H]2[C@H](COC[C@@H](O)CN2C(=O)c2ccncc2)O1)NC1CCC1,inactive
21,CCS(=O)(=O)N1CC[C@]2(CC1)CN([C@H](CO)c1[nH]c3cc(ccc3c12)OC)S(=O)(=O)c1cn(cn1)C,inactive
22,Cc1ccccc1S(=O)(=O)N1C[C@H](O)COC[C@H]2O[C@@H](CC(=O)NCCc3ccccc3)CC[C@@H]21,inactive
23,COc1ccc(NC(=O)Nc2ccc3c(c2)C(=O)N([C@H](C)CO)C[C@H](C)[C@H](CN(C)S(=O)(=O)c2c(C)noc2C)OCCCC[C@H](C)O3)cc1,inactive

row,Compound,cytotoxicity call
1,C[C@@H]1CN([C@@H](C)CO)C(=O)c2cc(NC(=O)NC3CCCCC3)ccc2O[C@@H](C)CCCCO[C@@H]1CN(C)Cc1ccc(C(F)(F)F)cc1,inactive
2,C[C@H]1CN([C@@H](C)CO)C(=O)Cc2cc(NC(=O)Nc3ccc(C(F)(F)F)cc3)ccc2O[C@H]1CN(C)Cc1ccc(C(=O)Nc2ccccc2N)cc1,active
3,C[C@H](CO)N1C[C@H](C)[C@@H](CN(C)S(=O)(=O)c2cn(C)cn2)Oc2ccc(NC(=O)c3ccncc3)cc2C1=O,inactive
4,C[C@@H]1CCCCO[C@H](CN(C)Cc2ccc3c(c2)OCO3)[C@@H](C)CN([C@H](C)CO)C(=O)c2cc(NC(=O)NC3CCCCC3)ccc2O1,inactive
5,C[C@H](NC(=O)C[C@H]1C[C@@H]2c3cc(NC(=O)Nc4ccc(C(F)(F)F)cc4)ccc3O[C@@H]2[C@@H](CO)O1)c1ccccc1,inactive
6,C[C@H]1CN([C@@H](C)CO)C(=O)Cc2cc(NC(=O)Cc3cn(C)c4ccccc34)ccc2O[C@H]1CN(C)Cc1ccc(Oc2ccccc2)cc1,active
7,C[C@H]1CN([C@@H](C)CO)C(=O)c2cc(NC(=O)CCCCCC(=O)Nc3ccccc3N)ccc2O[C@@H]1CN(C)Cc1ccccc1,active
8,COc1ccc(CN(C)C[C@@H]2OCCCC[C@H](C)Oc3ccc(NC(=O)Nc4ccc(C(F)(F)F)cc4)cc3C(=O)N([C@@H](C)CO)C[C@@H]2C)cc1,active
9,C[C@H](CO)N1C[C@H](C)[C@H](CN(C)C(=O)Nc2ccccc2)OCCCC[C@H](C)Oc2ccc(NC(=O)Nc3ccc4c(c3)OCO4)cc2C1=O,inactive
10,CC(C)=CCc1c2c(c3occ(-c4ccc(O)cc4)c(=O)c3c1O)C=CC(C)(C)O2,inactive
11,O=C(C[C@@H]1C[C@@H]2c3cc(NC(=O)Nc4ccccc4)ccc3O[C@@H]2[C@H](CO)O1)NCCN1CCCCC1,inactive
12,C[C@H]1CN([C@@H](C)CO)S(=O)(=O)c2ccc(-c3ccc(C(=O)N(C)C)cc3)cc2O[C@@H]1CN(C)C(=O)C1CCOCC1,inactive
13,Cc1noc(C)c1S(=O)(=O)Nc1ccc2c(c1)CC(=O)N([C@@H](C)CO)C[C@@H](C)[C@@H](CN(C)Cc1ccc(Oc3ccccc3)cc1)O2,active
14,CC(=O)N1CCN(c2ccnc3c2c(=O)n(CC(=O)NC(C)(C)C)c(=O)n3C)CC1,inactive
15,O=C1[N-]C(=O)C(c2ccccc2)(c2ccccc2)N1.[Na+],inactive
16,Cc1noc(C)c1NC(=O)N(C)C[C@H]1Oc2ccc(NC(=O)c3ccncc3)cc2C(=O)N([C@@H](C)CO)C[C@@H]1C,inactive
17,CCN1[C@@H]2O[C@@H]3O[C@H]4[C@H](O[C@H]3O[C@@H]2N(CC)S1(=O)=O)N(CC)S(=O)(=O)N4CC,inactive
18,C[C@H](CO)N1C[C@H](C)[C@@H](CN(C)CC2CC2)Oc2c(NS(=O)(=O)c3ccccc3)cccc2C1=O,inactive
19,COc1ccc(NC(=O)Nc2ccc3c(c2)C(=O)N([C@H](C)CO)C[C@@H](C)[C@H](CN(C)C(=O)NC2CCCCC2)OCCCC[C@H](C)O3)cc1,inactive
20,COc1ccc(COC[C@@]23Oc4ccccc4[C@@H](NC(=O)N2C(=O)c2ccccc2)[C@H]3CO[Si](C)(C)C(C)(C)C)cc1,inactive
21,C[C@H]1CN([C@@H](C)CO)C(=O)c2cccc(NC(=O)c3ccc(-c4nccs4)cc3)c2O[C@@H]1CN(C)Cc1ccc(C(F)(F)F)cc1,active
